Targets with a hit are over-represented here; the source holds about 8,800 in all. About 0.5% of all pairs of compound and target were hits.
Tests used:
Test in all cases: log2 fold change, soluble protein after heating vs DMSO (PISA); higher = thermal stabilisation; K562 lysate, 10 uM; active = over 0.2 and 3.5 SD of the protein, either way, in both replicates (recomputed)
vemurafenib = compound: CCCS(=O)(=O)Nc1ccc(F)c(C(=O)c2c[nH]c3ncc(-c4ccc(Cl)cc4)cc23)c1F [vemurafenib]
Procedure, shortened: (§1)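 The values are log-two fold changes in thermal stability compared with solvent controls and come from duplicates. They were obtained by TMTpro 16plex LC-MS/MS, with channel sums equalised, on the supernatant after 21,000xg for 90 min. That supernatant came from crude K562 extract at 1 mg/mL protein treated with 10 μM compound for 30 min, heated for 3 min across 48°C-58°C, pooled and brought to 0.5% NP-40 at 4°C.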

[1] = compound: CCCS(=O)(=O)Nc1ccc(F)c(C(=O)c2c[nH]c3ncc(Cl)cc23)c1F
Procedure, shortened: as §1

barasertib = compound: CCN(CCCOc1ccc2c(Nc3cc(CC(=O)Nc4cccc(F)c4)[nH]n3)ncnc2c1)CCOP(=O)(O)O [barasertib]
Procedure, shortened: as §1

[2] = compound: CC[C@@H]1C(=O)N(C)c2cnc(Nc3ccc(C(=O)NC4CCN(C)CC4)cc3OC)nc2N1C1CCCC1
Procedure, shortened: as §1

volasertib = compound: CC[C@@H]1C(=O)N(C)c2cnc(Nc3ccc(C(=O)N[C@H]4CC[C@H](N5CCN(CC6CC6)CC5)CC4)cc3OC)nc2N1C(C)C [volasertib]
Procedure, shortened: as §1

[3] = compound: CCn1c(C(=O)N(C2CC2)C2CC2)cc2c3c(ncn3C)c(Nc3cc(C)n(C)n3)nc21
Procedure, shortened: as §1

[4] = compound: CCn1cc(-c2ccnc3[nH]c(-c4cccc(CN(C)C)c4)cc23)c(-c2ccc(NC(=O)N(C)C)cc2)n1
Procedure, shortened: as §1

[5] = compound: CN1CCC(CNc2ccc3ncc(-c4cccc(OC(F)(F)F)c4)n3n2)CC1
Procedure, shortened: as §1

saracatinib = compound: CN1CCN(CCOc2cc(OC3CCOCC3)c3c(Nc4c(Cl)ccc5c4OCO5)ncnc3c2)CC1 [saracatinib]
Procedure, shortened: as §1

sotrastaurin = compound: CN1CCN(c2nc(C3=C(c4c[nH]c5ccccc45)C(=O)NC3=O)c3ccccc3n2)CC1 [sotrastaurin]
Procedure, shortened: as §1

Measured: log2 fold change

USP3 (UniProt Q9Y6I4)
UniProt Q9Y6I4, sequence (Q9Y6I4 whole entry, looked up): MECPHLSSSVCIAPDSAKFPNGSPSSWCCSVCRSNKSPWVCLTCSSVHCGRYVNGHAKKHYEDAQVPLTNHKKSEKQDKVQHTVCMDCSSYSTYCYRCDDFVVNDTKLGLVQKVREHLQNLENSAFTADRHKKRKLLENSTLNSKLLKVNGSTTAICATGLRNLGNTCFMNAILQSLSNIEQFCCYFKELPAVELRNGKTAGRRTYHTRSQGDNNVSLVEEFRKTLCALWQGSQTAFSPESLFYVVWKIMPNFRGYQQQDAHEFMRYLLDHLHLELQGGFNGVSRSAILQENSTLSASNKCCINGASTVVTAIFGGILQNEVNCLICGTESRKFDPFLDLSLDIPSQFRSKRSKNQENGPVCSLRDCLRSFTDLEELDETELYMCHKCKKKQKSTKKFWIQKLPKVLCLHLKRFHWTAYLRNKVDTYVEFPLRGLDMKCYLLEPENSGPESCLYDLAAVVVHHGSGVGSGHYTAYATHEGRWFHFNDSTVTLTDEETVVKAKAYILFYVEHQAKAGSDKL
inactive: vemurafenib 0.041 | [1] -0.007 | barasertib 0.008 | [2] 0.023 | volasertib -0.012 | [3] -0.011 | [4] 0.064 | [5] -0.041 | saracatinib 0.011 | sotrastaurin 0.011

WRNIP1 (UniProt Q96S55)
inactive: vemurafenib 0.036 | [1] 0.042 | barasertib 0.064 | [2] -0.114 | volasertib -0.128 | [3] 0.014 | [4] -0.026 | [5] 0.03 | saracatinib -0.006 | sotrastaurin 0.042

ZFPM1 (UniProt Q8IX07)
inactive: vemurafenib 0.088 | [1] 0.007 | barasertib 0.031 | [2] -0.017 | volasertib 0.02 | [3] -0.042 | [4] -0.001 | [5] -0.021 | saracatinib 0.014 | sotrastaurin -0.009

VRK2 (UniProt Q86Y07)
UniProt Q86Y07, sequence (Q86Y07 whole entry, looked up): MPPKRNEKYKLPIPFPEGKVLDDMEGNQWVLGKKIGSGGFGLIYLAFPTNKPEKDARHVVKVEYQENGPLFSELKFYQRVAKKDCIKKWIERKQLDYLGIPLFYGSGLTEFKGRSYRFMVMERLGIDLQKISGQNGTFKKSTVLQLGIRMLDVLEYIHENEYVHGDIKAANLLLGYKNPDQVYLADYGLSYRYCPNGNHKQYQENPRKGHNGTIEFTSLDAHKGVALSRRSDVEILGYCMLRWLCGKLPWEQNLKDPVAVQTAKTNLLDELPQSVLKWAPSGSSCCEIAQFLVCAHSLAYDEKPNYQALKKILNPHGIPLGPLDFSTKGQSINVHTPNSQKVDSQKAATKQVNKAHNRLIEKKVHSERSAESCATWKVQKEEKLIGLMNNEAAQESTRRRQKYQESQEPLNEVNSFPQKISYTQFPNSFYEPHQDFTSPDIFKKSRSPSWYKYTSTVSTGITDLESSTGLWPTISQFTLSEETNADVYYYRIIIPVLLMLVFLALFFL
inactive: vemurafenib 0.113 | [1] 0.148 | barasertib 0.048 | [2] -0.032 | volasertib -0.008 | [3] 0.01 | [4] -0.104 | [5] 0.182 | saracatinib -0.022 | sotrastaurin 0.151

VPS41 (UniProt P49754)
inactive: vemurafenib -0.018 | [1] -0.016 | barasertib 0.085 | [2] 0.005 | volasertib -0.078 | [3] 0.06 | [4] 0.074 | [5] -0.054 | saracatinib 0.002 | sotrastaurin 0.058

VAC14 (UniProt Q08AM6)
UniProt Q08AM6, sequence (Q08AM6 whole entry, looked up): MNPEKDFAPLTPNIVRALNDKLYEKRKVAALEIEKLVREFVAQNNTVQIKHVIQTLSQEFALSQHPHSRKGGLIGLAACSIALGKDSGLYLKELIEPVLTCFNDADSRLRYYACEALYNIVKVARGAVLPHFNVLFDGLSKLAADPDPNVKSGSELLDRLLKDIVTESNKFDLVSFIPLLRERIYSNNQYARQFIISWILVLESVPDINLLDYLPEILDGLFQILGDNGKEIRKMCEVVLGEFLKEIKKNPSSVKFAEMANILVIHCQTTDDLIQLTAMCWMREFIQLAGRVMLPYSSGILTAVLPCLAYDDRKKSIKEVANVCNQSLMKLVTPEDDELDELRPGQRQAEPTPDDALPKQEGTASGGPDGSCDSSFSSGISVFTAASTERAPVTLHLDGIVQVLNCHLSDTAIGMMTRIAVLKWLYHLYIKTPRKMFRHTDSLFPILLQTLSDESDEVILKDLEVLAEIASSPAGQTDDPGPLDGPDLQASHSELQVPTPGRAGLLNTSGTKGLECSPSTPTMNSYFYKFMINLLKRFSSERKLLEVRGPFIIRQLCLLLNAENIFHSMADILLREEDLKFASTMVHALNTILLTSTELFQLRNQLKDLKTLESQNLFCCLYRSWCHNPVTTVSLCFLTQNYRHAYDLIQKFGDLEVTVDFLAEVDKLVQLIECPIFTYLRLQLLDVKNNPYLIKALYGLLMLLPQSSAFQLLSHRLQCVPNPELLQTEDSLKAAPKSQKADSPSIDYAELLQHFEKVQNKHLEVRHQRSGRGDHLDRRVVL
inactive: vemurafenib -0.002 | [1] 0.008 | barasertib 0.021 | [2] -0.021 | volasertib -0.02 | [3] 0.013 | [4] -0.032 | [5] 0.007 | saracatinib 0.007 | sotrastaurin 0

VAV3 isoform 4 (UniProt Q9UKW4)
inactive: vemurafenib 0.059 | [1] -0.004 | barasertib 0.049 | [2] -0.001 | volasertib -0.017 | [3] -0.291 | [4] -0.512 | [5] 0.177 | saracatinib -0.15 | sotrastaurin 0.001

ZNF318 (UniProt Q5VUA4)
inactive: vemurafenib 0.089 | [1] 0.025 | barasertib 0.077 | [2] 0.025 | volasertib 0.011 | [3] -0.007 | [4] 0.086 | [5] -0.033 | saracatinib 0.079 | sotrastaurin 0.047

ZHX1 (UniProt Q9UKY1)
active: [4] -0.603 | [5] 0.526
inactive: vemurafenib -0.058 | [1] 0.057 | barasertib 0.059 | [2] 0.144 | volasertib -0.079 | [3] -0.056 | saracatinib 0.011 | sotrastaurin 0.029

WDR41 (UniProt Q9HAD4)
inactive: vemurafenib -0.018 | [1] 0.036 | barasertib -0.07 | [2] 0.089 | volasertib 0.005 | [3] 0.053 | [4] -0.032 | [5] 0.053 | saracatinib 0.017 | sotrastaurin 0.043

WDR3 (UniProt Q9UNX4)
inactive: vemurafenib -0.01 | [1] 0.011 | barasertib 0.042 | [2] -0.063 | volasertib -0.043 | [3] 0.01 | [4] -0.024 | [5] 0.019 | saracatinib 0.002 | sotrastaurin 0.062

XPNPEP1 isoform 3 (UniProt Q9NQW7)
inactive: vemurafenib 0.001 | [1] 0.015 | barasertib 0.008 | [2] -0.044 | volasertib -0.054 | [3] 0.014 | [4] -0.022 | [5] 0.019 | saracatinib -0.001 | sotrastaurin -0.016

WDCP (UniProt Q9H6R7)
inactive: vemurafenib -0.004 | [1] 0.033 | barasertib 0.032 | [2] 0.031 | volasertib -0.019 | [3] -0.04 | [4] 0.003 | [5] 0.01 | saracatinib -0.011 | sotrastaurin 0.039

VTN (UniProt P04004)
active: [4] -0.615
inactive: vemurafenib 0.029 | [1] 0.058 | barasertib 0.043 | [2] 0.063 | volasertib -0.001 | [3] 0.011 | [5] 0.289 | saracatinib 0.075 | sotrastaurin -0.012

VASP (UniProt P50552)
inactive: vemurafenib -0.012 | [1] -0.011 | barasertib -0.069 | [2] -0.022 | volasertib -0.008 | [3] 0.009 | [4] 0.006 | [5] -0.009 | saracatinib 0.007 | sotrastaurin -0.004

WDR36 (UniProt Q8NI36)
inactive: vemurafenib 0.014 | [1] 0.018 | barasertib 0.011 | [2] -0.058 | volasertib -0.022 | [3] 0.034 | [4] 0.012 | [5] -0.076 | saracatinib -0.015 | sotrastaurin 0.044

WAC (UniProt Q9BTA9)
inactive: vemurafenib 0.018 | [1] 0.051 | barasertib 0.077 | [2] 0 | volasertib -0.003 | [3] 0.051 | [4] 0.061 | [5] 0.024 | saracatinib 0.013 | sotrastaurin -0.002

VRK1 (UniProt Q99986)
UniProt Q99986, sequence (Q99986 whole entry, looked up): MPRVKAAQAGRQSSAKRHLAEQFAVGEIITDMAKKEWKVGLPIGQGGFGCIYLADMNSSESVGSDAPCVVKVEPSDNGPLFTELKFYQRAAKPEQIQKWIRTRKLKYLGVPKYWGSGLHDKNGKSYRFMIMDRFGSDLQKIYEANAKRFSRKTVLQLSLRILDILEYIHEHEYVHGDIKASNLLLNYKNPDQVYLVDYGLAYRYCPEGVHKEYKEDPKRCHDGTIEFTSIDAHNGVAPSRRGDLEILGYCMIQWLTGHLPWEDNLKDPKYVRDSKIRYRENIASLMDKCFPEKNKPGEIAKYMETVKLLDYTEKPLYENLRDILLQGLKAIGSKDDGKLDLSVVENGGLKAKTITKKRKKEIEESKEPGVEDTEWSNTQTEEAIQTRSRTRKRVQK
inactive: vemurafenib 0.024 | [1] 0.024 | barasertib -0.002 | [2] -0.051 | volasertib -0.03 | [3] 0 | [4] -0.041 | [5] 0.031 | saracatinib 0.002 | sotrastaurin 0.178

ZNF598 isoform 3 (UniProt Q86UK7)
inactive: vemurafenib 0.022 | [1] 0.036 | barasertib 0.019 | [2] 0.067 | volasertib -0.032 | [3] 0.017 | [4] -0.011 | [5] 0.001 | saracatinib -0.008 | sotrastaurin 0.014

VPS4A (UniProt Q9UN37)
inactive: vemurafenib 0.096 | [1] -0.006 | barasertib 0.014 | [2] -0.063 | volasertib -0.09 | [3] 0.054 | [4] -0.12 | [5] -0.036 | saracatinib 0.027 | sotrastaurin 0.056

XAB2 (UniProt Q9HCS7)
inactive: vemurafenib 0.033 | [1] 0.075 | barasertib -0.015 | [2] 0.065 | volasertib -0.02 | [3] 0.05 | [4] -0.044 | [5] 0.017 | saracatinib 0.006 | sotrastaurin 0

WDR7 (UniProt Q9Y4E6)
inactive: vemurafenib -0.005 | [1] -0.035 | barasertib -0.019 | [2] -0.041 | volasertib -0.057 | [3] 0.029 | [4] -0.007 | [5] 0.047 | saracatinib -0.018 | sotrastaurin 0.01

VCPIP1 (UniProt Q96JH7)
inactive: vemurafenib 0.008 | [1] -0.04 | barasertib 0.051 | [2] -0.006 | volasertib -0.047 | [3] 0.011 | [4] -0.12 | [5] 0.049 | saracatinib -0.03 | sotrastaurin 0.035

XPO1 (UniProt O14980)
UniProt O14980, sequence (O14980 whole entry, looked up): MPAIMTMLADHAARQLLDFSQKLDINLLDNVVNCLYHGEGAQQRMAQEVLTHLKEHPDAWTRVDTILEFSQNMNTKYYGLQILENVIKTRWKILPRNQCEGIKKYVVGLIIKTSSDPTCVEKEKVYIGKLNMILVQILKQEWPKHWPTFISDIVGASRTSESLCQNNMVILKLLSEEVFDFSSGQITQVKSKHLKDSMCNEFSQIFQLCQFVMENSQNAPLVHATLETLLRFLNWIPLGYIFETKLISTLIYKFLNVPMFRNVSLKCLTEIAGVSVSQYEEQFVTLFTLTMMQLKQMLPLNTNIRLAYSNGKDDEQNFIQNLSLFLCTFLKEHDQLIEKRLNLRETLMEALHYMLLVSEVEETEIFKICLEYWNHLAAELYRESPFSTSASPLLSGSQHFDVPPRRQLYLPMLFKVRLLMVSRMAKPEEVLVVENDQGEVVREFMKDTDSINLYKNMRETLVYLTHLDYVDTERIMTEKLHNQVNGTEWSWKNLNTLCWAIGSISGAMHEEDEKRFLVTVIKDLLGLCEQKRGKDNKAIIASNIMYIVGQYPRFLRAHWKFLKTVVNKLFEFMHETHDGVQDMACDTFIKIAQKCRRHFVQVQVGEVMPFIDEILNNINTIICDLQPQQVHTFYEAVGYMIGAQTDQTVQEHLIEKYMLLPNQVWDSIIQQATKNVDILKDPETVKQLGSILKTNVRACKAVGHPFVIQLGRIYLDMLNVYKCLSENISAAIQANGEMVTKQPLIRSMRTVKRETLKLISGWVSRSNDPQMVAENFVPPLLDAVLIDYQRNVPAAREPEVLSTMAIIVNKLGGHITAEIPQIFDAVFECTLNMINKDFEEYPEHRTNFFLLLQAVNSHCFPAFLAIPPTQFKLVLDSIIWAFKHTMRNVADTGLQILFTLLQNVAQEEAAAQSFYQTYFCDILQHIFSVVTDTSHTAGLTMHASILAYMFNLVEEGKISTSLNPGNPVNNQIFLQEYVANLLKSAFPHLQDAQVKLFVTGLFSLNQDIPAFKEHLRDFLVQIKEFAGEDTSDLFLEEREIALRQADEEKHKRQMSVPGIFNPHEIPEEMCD
inactive: vemurafenib 0.015 | [1] 0.005 | barasertib 0.023 | [2] -0.055 | volasertib -0.026 | [3] 0.013 | [4] -0.05 | [5] 0.019 | saracatinib 0.033 | sotrastaurin 0.022

YES1 (UniProt P07947)
inactive: vemurafenib 0.068 | [1] 0.088 | barasertib 0.334 | [2] -0.086 | volasertib -0.205 | [3] -0.106 | [4] -0.146 | [5] -0.007 | saracatinib 0.331 | sotrastaurin -0.084

USP10 isoform 2 (UniProt Q14694)
inactive: vemurafenib 0.021 | [1] 0.013 | barasertib 0.002 | [2] -0.005 | volasertib -0.039 | [3] 0.013 | [4] -0.079 | [5] 0 | saracatinib 0.005 | sotrastaurin 0.008

VPS11 (UniProt Q9H270)
UniProt Q9H270, sequence (Q9H270 whole entry, looked up): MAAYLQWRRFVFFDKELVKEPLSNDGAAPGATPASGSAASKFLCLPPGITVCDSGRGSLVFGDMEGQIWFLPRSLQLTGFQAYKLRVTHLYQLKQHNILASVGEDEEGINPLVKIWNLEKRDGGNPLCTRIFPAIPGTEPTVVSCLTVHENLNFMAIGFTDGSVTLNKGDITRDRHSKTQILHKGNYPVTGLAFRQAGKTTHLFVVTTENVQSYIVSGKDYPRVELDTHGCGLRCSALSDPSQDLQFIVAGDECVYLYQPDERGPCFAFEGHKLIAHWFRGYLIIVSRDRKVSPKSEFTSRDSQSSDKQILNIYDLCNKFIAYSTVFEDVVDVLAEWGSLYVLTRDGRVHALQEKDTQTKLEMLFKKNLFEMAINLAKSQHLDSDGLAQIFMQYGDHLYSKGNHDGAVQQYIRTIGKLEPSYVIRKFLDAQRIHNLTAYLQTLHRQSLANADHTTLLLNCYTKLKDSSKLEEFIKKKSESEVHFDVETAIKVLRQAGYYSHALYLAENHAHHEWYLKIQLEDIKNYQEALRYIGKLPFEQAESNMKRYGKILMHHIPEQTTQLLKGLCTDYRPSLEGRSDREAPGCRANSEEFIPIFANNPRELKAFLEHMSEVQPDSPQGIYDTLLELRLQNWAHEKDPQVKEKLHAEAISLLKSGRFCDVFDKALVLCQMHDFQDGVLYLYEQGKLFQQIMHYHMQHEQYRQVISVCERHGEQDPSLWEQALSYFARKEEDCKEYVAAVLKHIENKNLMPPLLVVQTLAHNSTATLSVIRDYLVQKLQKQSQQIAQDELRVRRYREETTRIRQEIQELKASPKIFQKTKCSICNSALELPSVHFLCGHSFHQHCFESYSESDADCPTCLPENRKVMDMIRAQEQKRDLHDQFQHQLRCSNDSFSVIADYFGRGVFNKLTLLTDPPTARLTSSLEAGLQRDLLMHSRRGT
inactive: vemurafenib -0.002 | [1] 0.034 | barasertib 0.013 | [2] -0.033 | volasertib -0.038 | [3] 0.015 | [4] -0.051 | [5] -0.007 | saracatinib 0.039 | sotrastaurin 0.019

USE1 (UniProt Q9NZ43)
UniProt Q9NZ43, sequence (Q9NZ43 whole entry, looked up): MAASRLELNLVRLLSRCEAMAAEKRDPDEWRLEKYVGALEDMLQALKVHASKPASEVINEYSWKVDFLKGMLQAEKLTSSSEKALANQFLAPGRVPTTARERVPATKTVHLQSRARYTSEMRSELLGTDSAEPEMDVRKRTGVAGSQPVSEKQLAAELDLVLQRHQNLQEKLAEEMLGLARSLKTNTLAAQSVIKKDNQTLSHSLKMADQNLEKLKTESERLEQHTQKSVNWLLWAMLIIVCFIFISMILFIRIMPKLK
inactive: vemurafenib -0.071 | [1] -0.049 | barasertib 0.021 | [2] 0.036 | volasertib 0.04 | [3] 0.093 | [4] 0.002 | [5] -0.103 | saracatinib -0.02 | sotrastaurin 0.017

UQCRC2 (UniProt P22695)
UniProt P22695, sequence (P22695 whole entry, looked up): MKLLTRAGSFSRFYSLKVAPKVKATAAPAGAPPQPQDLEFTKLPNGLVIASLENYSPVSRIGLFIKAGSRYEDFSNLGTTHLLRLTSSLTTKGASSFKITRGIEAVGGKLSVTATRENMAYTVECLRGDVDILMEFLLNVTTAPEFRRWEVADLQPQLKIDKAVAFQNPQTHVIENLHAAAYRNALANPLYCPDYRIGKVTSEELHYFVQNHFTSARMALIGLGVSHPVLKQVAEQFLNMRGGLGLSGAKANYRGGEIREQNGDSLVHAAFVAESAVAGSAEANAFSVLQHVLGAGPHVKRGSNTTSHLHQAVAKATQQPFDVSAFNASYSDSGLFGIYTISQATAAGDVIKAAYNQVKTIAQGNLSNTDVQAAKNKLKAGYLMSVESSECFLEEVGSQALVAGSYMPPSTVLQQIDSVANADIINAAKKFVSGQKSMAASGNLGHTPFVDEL
inactive: vemurafenib -0.016 | [1] 0.01 | barasertib -0.018 | [2] 0.026 | volasertib 0.01 | [3] -0.015 | [4] 0.034 | [5] -0.003 | saracatinib 0.002 | sotrastaurin -0.02

USP48 isoform 8 (UniProt Q86UV5)
inactive: vemurafenib -0.002 | [1] 0.036 | barasertib 0.002 | [2] -0.013 | volasertib -0.043 | [3] 0.007 | [4] -0.011 | [5] -0.032 | saracatinib -0.004 | sotrastaurin 0.031

— the supplement of paper PMC10849652
